Screens (PubChem)
An excerpt weighted towards active compounds, which were near 3.3% of everything screened.
MazEF act: activators of E. coli MazEF toxin-antitoxin RNase, primary screen, biochemical, fluorescence, uHTS | activation, % at 20 µM | Endoribonuclease toxin MazF (Escherichia coli (strain K12)), P0AE70 | FAM/BHQ RNA-DNA oligo cleavage fluorescence, 5 h | 350,000 compounds, 0.32% hits; in the data active = activation above about 50%
Target sequence (P0AE70 whole entry, looked up): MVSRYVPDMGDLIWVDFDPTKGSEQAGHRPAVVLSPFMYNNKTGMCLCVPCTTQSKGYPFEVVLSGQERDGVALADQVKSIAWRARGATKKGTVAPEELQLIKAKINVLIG
SSB-PriA inh: inhibitors of Klebsiella pneumoniae PriA binding to SSB C-terminal tail, primary screen, biochemical, AlphaScreen. PriA–SSB C-terminal tail interaction (Klebsiella pneumoniae). AlphaScreen SSBct-PriA binding, biotinylated peptide. inhibition, % at 33 µM. 430,000 compounds, 0.6% hits. AID 1272365, 2023; in the data active = inhibition mostly above about 37%, no sharp cut-off; inactive = mostly below about 20%;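 also: plate controls were negative control peptide for no effect and reference peptide for full effect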
Autofluor counter: compound fluorescence in toxin protease inhibitor counterscreen | fluorescence intensity (test concentration not listed) | 360,000 compounds, 3.1% hits | compound autofluorescence counterscreen, microsphere flow cytometry; active compounds read high | AID 624483; in the data active = fluorescence intensity above about 16000; inconclusive = no clear call, values can overlap the other calls
BoNT-A LC inh2: BoNT/A light chain protease inhibitors, primary screen, biochemical, flow cytometry, MLPCN library; Botulinum neurotoxin type A light chain protease (Clostridium botulinum A str. ATCC 3502); multiplex microsphere protease substrate cleavage; inhibition, % at 10 µM; 360,000 compounds, 0.17% hits; also: plate controls were buffer without enzyme for full effect and enzyme alone for no effect
BoNT-F LC inh: BoNT/F light chain protease inhibitors, primary screen, biochemical, flow cytometry, MLPCN library. Multiplex microsphere protease cleavage assay. inhibition, % at 10 µM. 360,000 compounds, 0.22% hits. AID 588497, 2011; in the data active = inhibition above about 35%, passing the limit was not always enough; inconclusive = no clear call, values can overlap the other calls; also: plate controls were buffer without enzyme for full effect and enzyme alone for no effect
Anthrax LF inh2: Bacillus anthracis LF protease inhibitors, primary screen, biochemical, multiplex microsphere, MLPCN library. Lethal factor (Bacillus anthracis), P15917. multiplex microsphere protease cleavage assay. inhibition, % at 10 µM. 360,000 compounds, 0.12% hits. AID 588501, 2011; also: plate controls were buffer without enzyme for full effect and enzyme alone for no effect
* = called active by the depositor; ? = inconclusive; . = no result shown; + = active, no number. Rule as the data show it, unless noted: active = inhibition above about 30%; inconclusive = no clear call, values can overlap the other calls; inactive = below that.

SMILES | MazEF act | SSB-PriA inh | Autofluor counter | BoNT-A LC inh2 | BoNT-F LC inh | Anthrax LF inh2
CCOC(=O)c1ccc(NC(=O)CSCc2ccco2)cc1 | -6 | -2 | 16501* | ? | -3 | 0
O=C(NC1(C(F)(F)F)NC(=O)N(Cc2cccnc2)C1=O)c1ccc(F)cc1 (configuration not stated) | 8 | -1 | 23016* | -1 | -3 | -2
C[C@H]1CCCN(S(=O)(=O)c2ccc(C(=O)Nc3nnc(Cc4cccs4)o3)cc2)C1 | . | 91* | . | . | . | .
O=C(O)C1CC(=O)N(C2CCCCC2)C1c1ccccc1 (configuration not stated) | 4 | -23 | 4290 | 1 | ? | 4
O=C(COc1ccc(F)cc1)Nc1ccc2c(c1)N(C(=O)C1CC1)CC2 | . | -12 | . | . | . | .
Cc1ccc(S(=O)(=O)Nc2c(S(=O)(=O)c3ccc(C)cc3)c3nc4ccccc4nc3n2CCC(C)C)cc1 | . | 63* | . | . | . | .
Cc1ccc(C)c(Cc2c(C)nc3c(C(=O)N4CCOCC4)cnn3c2C)c1 | -6 | 4 | 22707* | 2 | 4 | -1
O=C(c1ccc(Br)c(S(=O)(=O)N2CCCCC2)c1)N1CCCCC1 | 4 | -10 | 5904 | 0 | -4 | -4
Nc1ccc2c(c1)CCCN2C(=O)C1CC1 | . | 5 | . | . | . | .
CCCCOc1ccc(C(=O)N2CCN(c3nccn3CC)CC2)cc1 | . | 10 | . | . | . | .
N#Cc1c(N)sc2c1CCN(CCc1ccccc1)C2 | -2 | -3 | 5685 | 65* | -141 | 1
CCN(C(=O)CSc1nc2cc(C(=O)OC)ccc2c(=O)n1Cc1ccco1)c1cccc(C)c1 | -8 | -11 | 16983* | -3 | -7 | -3
CCCCCC1CC(CC#CCN2CCOCC2)C(=O)O1 (configuration not stated) | -5 | -10 | 21965* | 4 | 6 | -1
CC(=O)N(Cc1cccnc1)Cc1cc2ccccc2[nH]c1=O | -2 | -8 | 23316* | 0 | -2 | -1
CC(C)c1nc2oc3c(NCC4CCCO4)ncnc3c2c2c1COC(C)(C)C2 (configuration not stated) | 10 | -5 | 22704* | 1 | -1 | -4
COc1ccc(CCC(=O)NC2CCN(c3cc4c(nn3)CCCC4)CC2)cc1 | . | -17 | . | . | . | .
CC1=C(C(=O)OC(C)C)C(c2cccc(F)c2)n2ncnc2N1 (configuration not stated) | 12 | -6 | 6449 | -1 | -3 | 4
Cc1cc(OC(=O)c2c(Cl)cc(Cl)cc2Cl)nc(C)n1 | -12 | -11 | 16417* | -1 | 0 | -5
CN(c1ccccc1)C(c1ccc(F)cc1)c1nnnn1CC1CCCO1 (configuration not stated) | 9 | -26 | 16681* | 0 | -2 | -1
CCn1c(SCC(=O)OC)nnc1-c1ccc(C)cc1 | -8 | -6 | 4594 | -1 | -2 | 4
NC(=O)c1sc2nc(N3CCCCC3)c3c(c2c1N)CCCC3 | -5 | -9 | 16416* | 0 | -3 | 4
C=CCn1c(SCC(=O)NCc2ccco2)nc2ccccc2c1=O | 0 | -4 | 3795 | -1 | -5 | -6
CC(=O)N1N=C(c2ccccc2)CC1c1ccccc1[N+](=O)[O-] (configuration not stated) | 5 | 3 | 11044 | 0 | 6 | -1
N#Cc1ccc(Cl)cc1NC(=O)C(=O)NCC(c1cccc2ccccc12)N1CCOCC1 (configuration not stated) | . | -7 | . | . | . | .
CCc1ccnc(C(=O)Nc2nnc(CC)s2)c1 | . | 103* | . | . | . | .
SMILES | MazEF act | SSB-PriA inh | Autofluor counter | BoNT-A LC inh2 | BoNT-F LC inh | Anthrax LF inh2
CN(C)Cc1c(O)ccc2cc(-c3nc4ccccc4n3C)c(=O)oc12 | 7 | 4 | 4382 | 1 | ? | 12
COC(=O)c1ccc(NC(=O)Cc2cc(=O)[nH]c(SCc3ccccc3)n2)cc1 | . | -24 | . | . | . | .
COC(CNC(=O)c1ccc2c(c1)nc(C)n2-c1cccc(F)c1)OC | -4 | -12 | 21945* | -5 | -4 | 1
C/C(=N/NC(=O)c1ccncc1)c1cc2ccc(O)cc2oc1=O | + | . | 3743 | -1 | -11 | -4
CC(C)C(C(=O)NCC1CCCO1)N(C(=O)CNS(=O)(=O)c1ccc(F)cc1)C1CCCCC1 (configuration not stated) | -9 | -10 | 5761 | 0 | -4 | -1
O=C(Nc1ccccc1N1CCCC1)c1cc(S(=O)(=O)N2CCOCC2)ccc1Cl | 0 | 1 | 6400 | 0 | -3 | -2
COc1ccc(O)c(C=Nc2cc(NC(C)=O)c(Cl)cc2Cl)c1 | -1 | -14 | 2221 | 0 | -3 | -1
O=C(CCCSc1nc2ccccc2[nH]1)Nc1nnc(-c2ccccc2)o1 | 9 | -4 | 22546* | ? | -1 | 1
Cc1ccc(-c2cc3c(=O)[nH]ccn3n2)cc1C | . | -6 | . | . | . | .
C=CCn1c(N)c(C(=O)NCCC2=CCCCC2)sc1=S | -3 | 18 | 16404* | -1 | -4 | -5
O=C(O)C1CCCCC1C(=O)NCCC(c1ccccc1)c1ccccc1 (configuration not stated) | -5 | -3 | 10310 | -1 | -1 | -3
COc1cc2c(cc1OC)C(COc1ccc(C(C)C)cc1)N(C(=O)c1ccco1)CC2 (configuration not stated) | . | -3 | . | . | . | .
COc1ccc(-c2ccc(=O)n(CCNC(=O)Nc3cccs3)n2)cc1 | . | -5 | . | . | . | .
CC1CN(C(=O)c2cc(F)c(F)cc2Cl)CC(C)O1 (configuration not stated) | 12 | -10 | 9582 | 1 | -2 | -2
CCCc1[nH]nc2c1C1(C(=O)N(CC)c3ccccc31)C(C#N)=C(N)O2 (configuration not stated) | 2 | -6 | 8014 | 0 | -7 | -3
COC(=O)c1ccsc1NC(=O)CSc1nnnn1-c1ccccc1SC | 8 | -12 | 24392* | -4 | -4 | -1
Cc1nc(N2CCCC2)c2nnn(Cc3ccccc3Cl)c2n1 | -5 | -18 | 20754* | 4 | 5 | 0
CCOc1ccc(-n2ccnc(SCC(=O)Nc3ccccc3Cl)c2=O)cc1 | . | 0 | . | . | . | .
Cn1c(=O)c2c(ncn2CCCc2ccccc2)n(C)c1=O | -5 | -5 | 20359* | 3 | 4 | -13
O=c1[nH]c2ccc(NCc3ccccc3OCc3ccc(Cl)cc3)cc2[nH]1 | 12 | 92* | 3750 | -4 | 10 | 2
COCCn1nnnc1C(c1cc2cccc(C)c2[nH]c1=O)N1CCN(c2ccccc2F)CC1 (configuration not stated) | 4 | -6 | 4862 | 0 | 6 | -5
COc1ccc(-n2c(C)nc3ccc(NC(=O)c4ccc(S(=O)(=O)N(C)C)cc4)cc3c2=O)cc1 | . | 1 | . | . | . | .
CCOc1ccc(C2=Nn3c(nnc3-c3cccnc3)SC2)cc1 | 6 | -9 | 20067* | ? | -3 | -1
CCCN(CCC)CCNC(=O)C1CCN(Cc2nc(-c3ccc(Cl)cc3)oc2C)CC1 | 0 | 0 | 15924 | 1 | 2 | 1
O=C(CN1CCCCC1)N/N=C/c1ccc(Cl)cc1 | 11 | . | . | . | . | .
CCOC(=O)CSc1ncc(OC)c(=O)[nH]1 | 3 | -8 | 10007 | 0 | 5 | 9
COc1ccc(-c2nc(-c3ccncc3)no2)cc1 | 91* | -11 | 3887 | -1 | 3 | 7
Cc1cc2[nH]c(=O)c(=O)[nH]c2cc1C | . | -18 | . | . | . | .
O=C(O)c1cc(-c2ccc(/C=C3/SC(=S)N(Cc4ccccc4)C3=O)o2)ccc1Cl | -234 | 5 | 4996 | 22 | 4 | 15
